# High-throughput results deposited in PubChem BioAssay by National Center for Advancing Translational Sciences (NCATS).
# Rows were chosen to be rich in hits. Some 19% of all compounds tested hit in one or more screens of this group.
# MCF10A rereplic: DNA re-replication induction in MCF 10a cells. 2.9% of 350,000 active. MCF 10A DNA re-replication, Hoechst nuclear intensity, 48 h. Potency, µM (top dose mostly 46.1 µM), most hits filed as activators. AID 624296; also: nearly all actives have a fitted effect of over 50% in size
# IL1B secr inh: inflammasome signaling inhibition, IL-1 beta readout; 4.7% of 360,000 active; THP-1 LPS/ATP IL-1B secretion, AlphaLISA, 16 h; active compounds read low; AID 743279; activity change, % at 57.5 µM; in the data active = activity change below about -50%; inconclusive = mostly about -30% to -49%
#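 THP-1 cells pretreated 1 hr with compounds (up to 57.5 uM final), then stimulated with LPS (250 ng/mL final) plus ATP (1.25 mM final); secreted IL-1B measured by AlphaLISA after 16 hr, decreased signal indicating inhibition.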
# SW480 rerep: induces DNA re-replication in SW480 colon adenocarcinoma cells. SW480 DNA re-replication, Hoechst DNA content imaging, 48 h. Potency, µM (titrated, usually from 46.1 µM), usual class: activators. 1.8% of 340,000 active. AID 624297; also: nearly all actives have a fitted effect of over 55% in size
#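 Compounds, transferred as 23 nL by pin tool, were incubated with cells for 48 hr; DNA content per nucleus was then quantified by Hoechst staining and fluorescence plate imaging.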
# TDP1 cell noCPT: qHTS for Inhibitors of human tyrosyl-DNA phosphodiesterase 1 (TDP1): qHTS in cells in absence of CPT; DT40 Tdp1-/- hTDP1 cells, no CPT, ATP luminescence, 48 h; Potency, µM (top dose mostly 46.2 µM), usual class: inhibitors; 15% of 420,000 active; AID 686978, 2013; also: nearly all actives have a fitted effect of over 55% in size
#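 No-CPT arm: Tdp1-/-;hTDP1 DT40 cells (400/well) plus compounds, incubated ≥48 hr at 37 °C. Readout CellTiter-Glo luminescence.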
# DT40 TDP1 CPT: growth inhibition of DT40 Tdp1-/-;hTDP1 cells with camptothecin (screen for TDP1 inhibitors) | chicken DT40 Tdp1-/-;hTDP1 cells + 20 nM CPT, ATP luminescence, 48 h | Potency, µM (top dose mostly 46.2 µM), actives largely listed as inhibitors | 12% of 420,000 active; also: nearly all actives have a fitted effect of over 55% in size
#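 Chicken DT40 Tdp1-/- cells stably complemented with human TDP1 were seeded at 400 cells/well in medium containing 20 nM camptothecin, exposed to pin-transferred compounds, and grown at 37 °C for at least 48 hr. Viability was read as ATP luminescence.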
# Chronic BCR inh: blocks chronic active B-cell receptor signaling; Potency, µM (series often up to 46.1 µM), most hits filed as inhibitors; 0.05% of 340,000 active; ABC-DLBCL IkBa-CBG/CBR reporter, luminescence ratio, 4 h; AID 493014; active = well fitted inhibition curve with a large enough effect in the signal ratio, with a control signal flat, not every such curve was filed as active; inconclusive = small, poorly fitted or top-dose-only effect, or effect the other way, or a change in a side signal; the % refers to the signal ratio
#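 Compounds up to 46 uM were incubated four hours with TMD8 cells whose green CBG68 luciferase is fused to IkappaBalpha; red CBR luminescence normalised the signal, and concentration-effect curves were fitted to fusion, red and ratio data.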
# Numbers stand for hits; 0 = inactive; ? = inconclusive; - = no result shown; [ ] = remark or other dose. Unless noted, calls follow the shape of the dose curve; as a rule, active = well fitted curve in the direction sought with a large enough effect; inconclusive = small, poorly fitted or top-dose-only effect, or another doubt; inactive = no such curve, though single readings can be large; an effect the other way counts as inactive or inconclusive.
SMILES,MCF10A rereplic,IL1B secr inh,SW480 rerep,TDP1 cell noCPT,DT40 TDP1 CPT,Chronic BCR inh
CCn1nc(C)c(CN2CCC(Oc3ccc(C(=O)N4CCCC4)cc3)CC2)c1C,0,0,0,0,0,0
COc1ccc(Cc2[nH]n3c(=O)cc(C(C)C)nc3c2-c2ccccc2)cc1,2.6µM,0,10µM,7.3µM,18µM,0
CCOC(=O)c1c(NC(=O)c2cc3nc(-c4ccc(Br)cc4)cc(C(F)(F)F)n3n2)sc(C(C)=O)c1C,-,-,-,0,0,0
Cc1ccc(OCC(=O)N2N=C(c3ccc(Cl)cc3)CC2c2ccco2)c([N+](=O)[O-])n1 (stereo unspecified),0,-53.6,0,?,?,0
CCOc1ccc(CC(=O)NCCc2sc3nc(-c4ccc(OC)cc4)nn3c2C)cc1,-,-,-,?,?,0
O=C(NC(=S)Nc1ccccc1O)c1cncc(Br)c1,0,0,?,23µM,?,-
CCc1nnc(NC(=O)CSc2nnc3nc(C)cc(C)n23)s1,0,0,0,0,0,0
O=c1[nH]c(O)c(/C=C2\C=Nc3ccccc32)[nH]1,0,0,0,0,0,?
Cc1cc(C(F)F)n2nc(C(=O)Nc3sc4c(c3C(N)=O)CCC4)nc2n1,0,?,0,?,?,0
CCCN(CC(=O)Nc1cc(Cl)ccc1Cl)C(=O)c1ccc2n[nH]nc2c1,?,0,0,0,0,0
C=CCN(C(=O)CSc1nc2c(sc3ccccc32)c(=O)n1CCN(CC)CC)c1ccccc1,?,-79.8,?,16.4µM,18.4µM,0
CCCN1C=CC(=C2C(=O)c3ccccc3C2=O)C=C1,0,?,0,5.2µM,8.2µM,?
O=C1NC(=S)/C(=C\c2ccc(-c3ccccc3Cl)o2)S1,6.51µM,0,0,13µM,23.1µM,?
O=S(=O)(Cc1ccccc1)N1CCCC(c2nc(-c3ccc(F)cc3)no2)C1 (stereo unspecified),0,0,0,18.4µM,0,0
O=C(CN1C(=O)C(=O)c2ccccc21)c1ccccc1,0,0,?,4.1µM,18µM,0
O=C(Nc1ccc(Oc2cccc(C(F)(F)F)c2)nc1)c1cccs1,?,-78,0,16µM,21µM,0
Cc1nn(C(=O)c2ccc(Cl)cc2)c(C)c1S(=O)(=O)N1CCOCC1,-,-,-,0,0,-
CCOC(=O)C1(CCCc2ccccc2)CCN(C(=O)COC)CC1,0,0,0,0,?,0
CCC1CN(CCNC(=O)c2cscn2)Cc2cc(OC)ccc2O1 (stereo unspecified),-,-,-,0,0[9.04 µM],-
COc1ccccc1NC(=O)Nc1nc(C(N)CC(C)C)cs1 (stereo unspecified),-,-57,-,0.26µM,2.6µM,-
C=CS(=O)(=O)c1c2cc(OC)ccc2nc2ccc(OC)cc12,?,-98,21µM,2.6µM,2.3µM,-
S=C(NCCc1ccccc1)N/N=C/c1ccccc1Cl,0,0,0,?,?,?
CC1(Cc2ccc3ccccc3n2)C(=O)Nc2ccc(OC(F)(F)F)cc21 (stereo unspecified),-,0,-,?,?,-
CCOc1ccc(CCNC(=O)c2cc(Nc3ccc(C)cc3C)nc3ccccc23)cc1OCC,-,-,-,8.2µM,8.2µM,-
Cc1ccccc1-c1cnc2c(c1)C(=O)N([C@@H](C)CO)C[C@@H](C)[C@H](CN(C)Cc1ccccc1F)O2,-,0,-,16µM,?,-
SMILES,MCF10A rereplic,IL1B secr inh,SW480 rerep,TDP1 cell noCPT,DT40 TDP1 CPT,Chronic BCR inh
COC(=O)Oc1ccc(/C=N/NC(=O)CSCc2ccc(Cl)cc2)cc1OC,?,0,0,12µM,26µM,0
Cc1ccccc1Cn1cc(NC(=O)c2cc(C3CC3)on2)cn1,?,0,0,0,0,?
Cc1cc(C(=O)CSc2nnc(-c3ccccc3F)o2)c(C)n1Cc1cccs1,?,0,0,?,23µM,0
NC(c1csc(Nc2ccc(C(F)(F)F)cn2)n1)C1CCCCC1 (stereo unspecified),-,-66,-,21µM,23µM,-
C[C@@H](C(=O)Nc1ccc2ccccc2c1)[C@@H]1C[C@@]1(C)[C@@H](NC(=O)OCc1ccccc1)c1ccccc1,?,0,?,16µM,?,0
CC(OC(=O)CN1C(=O)NC2(CCCC2)C1=O)C(=O)Nc1cccc(Cl)c1 (stereo unspecified),0,0,0,0,0,0
CCOC(=O)N1CCC(NC(=O)c2ccc3c(c2)N(Cc2cc(C)ccc2C)C(=O)c2ccccc2S3=O)CC1 (stereo unspecified),-,-,-,18µM,6.5µM,-
Cc1ccccc1NC(=O)CN(C)S(=O)(=O)c1cccc2nsnc12,-,-,-,0,0,0
CCOc1ccc(CC(=O)Nc2c(C(=O)c3ccc(F)cc3)oc3ccc(Cl)cc23)cc1OCC,-,-,-,0,0,-
Oc1ccccc1CN1CCCC(N2CCN(c3cccc(C(F)(F)F)c3)CC2)C1 (stereo unspecified),?,0,0,?,18µM,0
O=C(C[n+]1ccc(/C=C/c2c[nH]c3ccccc23)c2ccccc21)c1ccccc1,-,-,-,?,0,-
CC(C)(C)c1nnc(N/N=C/c2ccccc2O)n(N)c1=O,?,0,0,1.03µM,0.651µM,0
COc1ccc(OCCNC(=O)c2ccc3nc(C)c(N(C)Cc4ccc(NC(C)=O)cc4)n3c2)cc1,-,0,-,16µM,16µM,-
CCOc1ccccc1C(=O)NCc1ccc2c(c1)CCN2C(C)=O,-,-,-,1.6µM,0.92µM,?
O=C(Cc1ccccc1)CC(CC(=O)c1ccccc1)c1ccccc1 (stereo unspecified),-,0,-,23µM,16µM,-
COc1cccc(CNC(=O)c2sc3ncccc3c2-n2c(C)ccc2C)c1OC,-,-,-,13µM,10.3µM,-
CC(C)(C)OC(=O)N(CCc1ccccc1)Cc1cccc(OCc2cccc(NC(=O)C3CCC3)c2)c1,?,0,0[9.22 µM],?,?,-
Cc1cc(C)c2sc(NNC(=O)c3ccc(S(=O)(=O)N4CCc5ccccc5C4)cc3)nc2c1,?,0,5.2µM,2.6µM,3.3µM,?
CCOc1ccccc1N1CCN(C(=O)c2ccncc2)CC1,0,0,?,0,0,?
Cc1ccc(C(C)C)c(OCC(=O)NNC(=O)Cn2[nH]c(=O)c3ccccc3c2=O)c1,0,0,0,0,0,0
CSc1nc(N(C)NC(=O)c2ccc(Cl)cc2)c2ccccc2n1,?,0,0.58µM,0.33µM,0.26µM,?
